High-throughput results from PubChem BioAssay.
An excerpt weighted towards active compounds, which were near 5.9% of everything screened.
GLP1R inv ag = inverse agonists of human GLP-1 receptor; P43220; HEK293 GLP-1R CRE-luciferase, luminescence, 24 h; GLP-1R form is constitutively active; Potency, µM (doses to about 38.3 µM), for inactives: top-dose activity change, negative = inhibition, hits mostly inhibitors; 410,000 compounds, 1.6% hits; AID 624417; also: % is scaled to controls: 0 for no effect and ±100 for the full control effect; nearly all actives have a fitted effect of over 55% in size
Target sequence (P43220 whole entry, looked up): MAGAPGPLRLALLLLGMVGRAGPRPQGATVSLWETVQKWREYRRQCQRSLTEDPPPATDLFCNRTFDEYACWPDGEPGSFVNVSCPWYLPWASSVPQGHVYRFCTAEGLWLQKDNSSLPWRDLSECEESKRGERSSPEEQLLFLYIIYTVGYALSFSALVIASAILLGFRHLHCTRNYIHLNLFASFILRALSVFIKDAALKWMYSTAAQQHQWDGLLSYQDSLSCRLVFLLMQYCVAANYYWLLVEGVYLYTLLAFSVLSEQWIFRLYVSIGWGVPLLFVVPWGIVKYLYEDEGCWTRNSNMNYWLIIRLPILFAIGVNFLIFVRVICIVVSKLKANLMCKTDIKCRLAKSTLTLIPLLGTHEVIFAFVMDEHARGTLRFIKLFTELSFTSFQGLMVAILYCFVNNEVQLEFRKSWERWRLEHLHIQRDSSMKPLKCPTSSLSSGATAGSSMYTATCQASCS
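GLP-1R inverse agonism mode: basal reporter luminescence in engineered HEK293 cells measured after one day of compound exposure at 37 deg C, with a 12 min room-temperature detection step.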
RORg inh = ROR gamma (mouse) transcription inhibition. P51450. AID 2551. 310,000 compounds, 5.4% hits. Potency, µM (highest dose often 53.6 µM), inactives show top-dose activity change, negative = inhibition, usual class: inhibitors. Drosophila S2 Gal4-RORgamma UAS-luciferase reporter, 20 h; also: % is scaled to controls: 0 for no effect and ±100 for the full control effect; nearly all actives have a fitted effect of over 60% in size
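Compounds are pin-transferred onto Drosophila Schneider cells expressing a copper-inducible Gal4–ROR gamma transactivation domain fusion. After 1 hr, copper sulfate is added to 700 uM final; luciferase is read 20 hr later.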
GLP1R ag = GLP-1 receptor (human) agonism; HEK293 GLP-1R CRE-luciferase, luminescence, 4-6 h; cells express a hypersensitive GLP-1R form; 380,000 compounds, 0.007% hits; P43220; Potency, µM (doses to about 45.6 µM), inactives show top-dose activation, most hits filed as activators; also: % of control where 0% means no effect
HEK293 tox = cytotoxicity in counter-screen for GLP-1R inverse agonists. HEK293 cAMP-luciferase reporter cells, luminescence, 24 h. 410,000 compounds, 0.13% hits. Potency, µM (doses to about 38.3 µM), for the others: at the highest dose activity change, negative = inhibition, most hits filed as inhibitors;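 also: loss of luciferase light is scored as toxicity; % is scaled to controls: 0 for no effect and ±100 for the full control effect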
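Quantitative HTS format, 1536 wells, 200 cells/uL seeded. Compounds: 23 nL, 24 h, 37 °C. Detection: luciferase reagent, luminescence at 12 min RT; decreased signal taken as cytotoxic.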
Gal4-VP16 FLuc = counter-screen for ROR gamma inhibitors: Gal4-VP16 reporter; 310,000 compounds, 3.5% hits; Drosophila S2 Gal4-VP16 UAS-luciferase, luminescence, 20 h; Potency, µM (titrated, usually from 53.6 µM), for the others: at the top dose activity, negative = inhibition, usual class: inhibitors; AID 2546;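 also: Gal4-VP16 expression switched on by copper sulfate through the metallothionein promoter; % is scaled to controls: 0 for no effect and ±100 for the full control effect; nearly all actives have a fitted effect of over 50% in size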
The depositor's hits bear a star; ? = inconclusive; . = not tested or not shown; [ ] = another dose, or the depositor's remark. Calls follow the shape of the dose curve; as a rule, active = well fitted curve in the direction sought with a large enough effect; inconclusive = small, poorly fitted or top-dose-only effect, or another doubt; inactive = no such curve, though single readings can be large; an effect the other way counts as inactive or inconclusive. Potency is read from the fitted curve at half-maximal effect.

SMILES	GLP1R inv ag	RORg inh	GLP1R ag	HEK293 tox	Gal4-VP16 FLuc
COc1ccc([C@H]2C[C@@H](O)[C@H](n3cc(C4CC4)nn3)CN2CC2CCCCC2)cc1	7.94µM*	.	6.0%	-14.5%	.
CCCCOc1ccc(C(=O)NC(=S)Nc2ccc(CN3CCOCC3)cc2)cc1	0.0%	?	-3.2%	3.4%	1.0%
CC[C@@H]1O[C@]2(C=C[C@@H]1C)C[C@H]1C[C@H](CC=C(C)[C@@H](O[C@@H]3C[C@H](OC)[C@H](O[C@@H]4C[C@H](OC)[C@H](O)[C@H](C)O4)[C@H](C)O3)[C@@H](C)C=CC=C3CO[C@@H]4[C@@H](O)C(C)=C[C@@H](C(=O)O1)[C@]34O)O2	.	-6.4%[16.9 µM]	.	.	7.2%[17 µM]
CCOC(=O)c1ccc(Nc2cc(C)nc(C)c2C(=O)OCC)cc1	?	-7.4%	13.0%	-13.9%	-0.9%
COc1ccc(C(=O)C(CCCCC(CN(C)C)C(=O)c2ccc(OC)cc2)CN(C)C)cc1 (stereo not drawn)	0.0%	-2.7%	17.4%	?	-3.4%
Cc1ccccn1	.	12.7%	9.1%	.	-7.6%
CC(C)Oc1ccc(C(=O)Nc2nc3ccccc3[nH]2)cc1	1.12µM*	1.12µM*	0.8%	-1.7%	2.82µM*
COc1ccc(CCN(Cc2nc3ccccc3c(=O)[nH]2)C(=O)C2CC2)cc1	?	3.16µM*	6.5%	?	12.6µM*
COc1ccc(-n2c(=O)c(C)nc3cnc(Oc4cccc(Cl)c4)nc32)cc1	.	16.0%	.	.	-9.1%
Oc1ccccc1CNCCCNCc1ccccc1O	8.91µM*	-8.4%	-2.7%	?	-4.3%
O=C(c1ccncc1)N1CCC[C@@]2(CCN(c3ccccn3)C2)C1	.	0.1%	.	.	-2.4%
CC1(C)CCCN(C(=O)N2c3ccccc3Sc3ccccc32)C1	4.47µM*	25.7%	6.4%	-5.1%	1.9%
CC(NC(=O)Nc1ccccc1)C(c1cccs1)N1CCOCC1 (stereo not drawn)	-10.6%	?	-0.6%	-1.4%	24.7%
COc1ccc(/C=N/Nc2nc(C(=O)O)cs2)cc1	-3.6%	3.55µM*	-6.5%	2.8%	5.01µM*
O=C(/C=C/c1cccs1)c1ccc(N2CCOCC2)cc1	?	7.94µM*	-9.7%	-9.0%	14.1µM*
C[C@H]1O[C@@H](n2cnc3c(N)ncnc32)C[C@@H]1OP(=O)(O)OP(=O)(O)OP(=O)(O)O	.	-15.3%	.	.	3.9%
CCCCc1nn2c(=O)cc(COC(=O)c3ccccc3NC(=O)C3CCCCC3)nc2s1	-7.3%	.	.	10.9%	.
Nc1ncnc(Sc2ccc(Cl)cc2)c1[N+](=O)[O-]	-30.4%	-39.5%	0.1%	-26.2%	6.4%
CCOc1ccccc1NC(=O)NNS(=O)(=O)c1cc(C)ccc1C	?	-3.9%	0.4%	-10.6%	-0.6%
O=C(CCCN1C(=O)/C(=C/c2cccc(Br)c2)SC1=S)NCCCN1CCOCC1	?	10µM*	-7.6%	?	0.0%
O=C(COC(=O)c1n[nH]c2ccccc12)Nc1ccc(S(=O)(=O)N2CCCC2)cc1	-9.2%	-42.2%	-6.3%	-11.5%	10µM*
COc1ccc(-n2c(-c3cccc(F)c3)nc3c(cnn3-c3ccc(C)cc3)c2=O)cc1	-2.8%	.	0.7%	-1.1%	.
CC(=N\Nc1ccccc1)/C(=N/O)C(=O)Nc1ccccc1	-12.0%	14.1%	2.6%	-12.6%	0.2%
Cc1nn2c(=O)cc(COC(=O)c3ccccc3NC(=O)C(C)Oc3ccccc3)nc2s1 (stereo not drawn)	1.8%	.	.	-9.9%	.
CCOc1ccc(N2C(=O)CS(=O)(=O)C23C(=O)N(Cc2cccc(Cl)c2)c2ccccc23)cc1 (stereo not drawn)	-29.0%	.	2.7%	2.0%	.
SMILES	GLP1R inv ag	RORg inh	GLP1R ag	HEK293 tox	Gal4-VP16 FLuc
CC1CCC(Nc2nc3c(-c4ccc(Cl)cc4)nnn3c3ccccc23)CC1 (stereo not drawn)	10.7%	.	-0.7%	0.7%	.
Fc1ccccc1NC(=S)NCc1ccccc1	7.3%	?	1.6%	-4.9%	?
O=C(/C=C/c1ccc(F)cc1)NC(=S)N1CCN(Cc2ccccc2)CC1	?	2.51µM*	0.8%	?	7.08µM*
COc1ccccc1NC(=S)NCCC(c1ccccc1)c1ccccc1	?	11.2µM*	-0.6%	-23.7%	?
Cc1c(Cl)cccc1NC(=O)c1ccc2c(c1)CCCN2S(C)(=O)=O	-5.4%	.	.	-3.7%	.
FC(F)(F)c1ccccc1NC(=S)Nc1ccccc1	19.6%	?	18.5%	-0.4%	-1.9%
CCOc1cccc(C(=O)NC(=S)Nc2ccc(Cl)cc2C(=O)O)c1	1.8%	7.08µM*	-1.0%	-12.9%	3.55µM*
CCc1ccc(OCC(=O)N/N=C(\C)c2ccc3c(c2)OCCO3)cc1	13.3%	33.0%	26.3%	3.9%	2.4%
CCCCN(CC)S(=O)(=O)c1ccc(C(=O)Nc2nnc(CSC)o2)cc1	?	0.708µM*	-17.7%	-6.4%	1µM*
O=C(Nc1cccc2ccccc12)N1N=CCC1c1ccccc1 (stereo not drawn)	?	16.1%	27.2%	20.5%	-8.7%
COc1ccc(NC(=O)c2cc3nc(-c4ccc(C)c(C)c4)cc(C(F)(F)F)n3n2)cc1	16.3%	.	.	26.8%	.
Cc1n[nH]c(C)c1CCCCOc1ccccc1	9.4%	15.8µM*	0.7%	-1.8%	?
COc1cc2cc(C(=O)N(C)C3CCS(=O)(=O)C3)[nH]c2cc1OC (stereo not drawn)	15.9%	20µM*	-5.2%	15.5%	2.4%
Cc1ccc(CNC(=O)CSc2nnc(C)c3c(C)n(-c4ccccc4)nc23)cc1	-20.3%	.	.	-23.1%	.
Cc1nc2[nH]c(=S)[nH]c2cc1Br	23.6%	11.2µM*	-1.0%	3.6%	-2.9%
Clc1ccc(CNC2CCN(Cc3ccccc3)CC2)cc1	-42.0%	-0.3%[1.91 µM]	2.6%	-9.8%	0.6%
O=C(Nc1ccccc1C(=O)N/N=C/c1ccco1)c1ccc(F)cc1	19.1%	1.12µM*	6.7%	-18.4%	5.01µM*
CC1(C)S[C@@H]2[C@H](NC(=O)C(C(=O)Oc3ccc4c(c3)CCC4)c3ccccc3)C(=O)N2[C@H]1C(=O)O (stereo partly drawn)	.	.	-5.6%	.	.
CC(C)(C)c1ccc(C(=O)CC(Sc2ccc(Cl)cc2)C(=O)O)cc1 (stereo not drawn)	?	1.58µM*	1.4%	?	6.31µM*
Cc1cc(/C=N/NC(=O)C(O)(c2ccccc2)c2ccccc2)c(C)n1-c1ccc(C(=O)O)cc1	3.5%	11.2µM*	1.1%	-3.3%	?
CCOc1ccccc1OCC(=O)N/N=C(\C)Cc1ccc(OC)cc1	?	22.9%	19.8%	-35.8%	2.6%
